This is part of a sample that, as a whole, favours compounds with a hit. Of some 83,000 tested, about 20% had one in any assay.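 Plates (96-well) were seeded with cells, treated with compound at one concentration, and incubated for 48 hours before percent growth was determined.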 A number with no mark means an inactive call. Active and inactive are the calls of the source. How the source made its calls: active means growth percent below 10; inactive means the rest.

This test deals with HL-60(TB) leukemia. In words: NCI-60 one-dose screen, 48 h (100 = growth as untreated, 0 = no growth, -100 = all killed). Conditions: 10 µM unless noted.
On to `Cc1ccc(NC(=O)N2CCCCC2)cc1[N+](=O)[O-]`, for which the growth was 104%.
To `CC1(C)O[C@H]2OC3CCC(=O)CC3(O)[C@H]2O1` (stereo not given in full) belongs 102%; to `NC(=O)c1cc(I)ccc1NC(=O)/C=C/c1ccccc1Cl`, -34.5% (active); to `CC1CCN(C(=O)CCCl)c2ccccc21` (stereo not given), 112%.
To `CCOC(=O)c1c(C)n(-c2ccc(Cl)cc2)c2ccc(OC(=O)/C=C/c3ccccc3)cc12` belongs 57.1%; to `O=C1/C(=C\c2ccccc2)CN(C(=O)c2ccccc2)C/C1=C\c1ccccc1`, 29.6%; to `CN(C)CCN1C(=O)c2cccc3c(-c4ccc(-c5nc6c7ccccc7c7ccccc7c6[nH]5)cc4)ccc(c23)C1=O`, 90.7%.
Then `N#Cc1cccc(-c2ccc3c(c2)NC(=O)/C3=C\c2ccc[nH]2)c1`, with 64.8%.
Regarding `CC1(c2ccc3ccccc3c2)CCC(=O)O1` (stereo not given), the growth was 92.7%.
Then `CC1C(=NC(=O)c2cnccn2)C(C)C(c2ccc(Cl)cc2)NC1c1ccncc1` (stereo not given), with 108%; and `CC(C)(C)c1ccc(S(=O)(=O)N[C@H]2CC[C@H]3[C@@H]4CCc5cc(O)ccc5[C@H]4CC[C@]23C)cc1`, with 23%.
Then `COc1ccc(N/N=C/c2cn(-c3ccc(C(=O)O)cc3)nc2-c2cc3ccccc3oc2=O)cc1`, with 8.19% (active).
Then `COc1cccc(-c2cn3c(ccc4ccccc43)n2)c1`, with 6.28% (active); and `COc1ccc2c3c(c(OCCCN(C)C)nc2c1)-c1ccc(Cl)cc1C3=O`, with 70.7%; and `Cc1nc(Nc2ccc(Cl)cc2)c2cnn(-c3ccccc3)c2n1`, with 102%.
Consider `COc1cc2ncnc(Nc3ccc(F)c(Cl)c3)c2cc1NC(=O)/C=C/CN1CCCCC1`, for which the growth is -50.2% (active).
To `CCOC(=O)c1csc(NC(=O)COc2ccc(/C=C3\Oc4ccccc4C3=O)cc2)n1` belongs 7.24% (active).
Then `Cc1ccc2[nH]c3nc4cccnc4c(C)c3c2c1`, with 83.5%.
To `COc1cc(C)c(Cc2cnc(N)nc2N)cc1OC` belongs 129%; to `CCCCN(CCCC)C(=N)c1ccnc2ccccc12`, 64.8%; to `CSc1nc(N)c2c(n1)N(C)C=NS2(=O)=O`, 124%.
On to `CN1C(=O)/C(=C/c2ccc(C(=O)Nc3ncc(Cc4ccc(F)cc4)s3)cc2)SC1=S`, for which the growth was 37.6%.
To `CN(C)CCCn1c2c(c3cc(-c4ccco4)ccc3c1=O)C(=O)c1ccccc1-2` belongs 93.1%; to `COc1ccc(OC)c2c1CCC1(C2)NC(=O)NC1=O` (stereo not given), 111%.
`COc1ccc(Nc2nc(NCCNc3ccnc4cc(Cl)ccc34)nc(N3CCOCC3)n2)cc1`: the growth is 22.8%.
To `O=C(Cc1ccccc1)NNc1nc(Cl)nc(N2CCN(C(c3ccccc3)c3ccccc3)CC2)n1` belongs 58.2%; to `C=C1C[C@H](O)[C@H](Br)C(C)(C)[C@@]12CCC(C)=C(Cl)C2`, -8.6% (active).
Then `CCN1C(=O)N(CC)C2Nn3c(s/c(=C\c4cccc(F)c4)c3=O)=NC21` (stereo not given), with 38.6%.
To `CN[C@@H](CCCNC(N)=NC/C=C(/C)CCC=C(C)C)C(=O)N(C)[C@@H](CCCNC(N)=NCC=C(C)C)C(=O)N[C@H](C)[C@H](OS(=O)(=O)O)c1ccc(OS(=O)(=O)O)c(COS(=O)(=O)O)c1` belongs 83.5%; to `CCCCCCCCCCCCCCCCOCCCOP(=O)(O)C1CCCN(O)C1=O` (stereo not given), -13.6% (active); to `Cc1cc(N2CCCCC2)nc(NC2CCCC(Nc3ccnc4cc(Cl)ccc34)C2)n1` (stereo not given), -63.6% (active).
Turning to `CCOc1ccc(Nc2nc(-c3ccc4c(c3)NC(=O)CO4)cs2)cc1`, the growth was 66.9%.
To `CCn1c2ccccc2c2ccc(C(C)=O)cc21` belongs 118%; to `CC(C)(C)c1ccc(C(=O)N/N=C/c2ccc(O)cc2O)cc1`, 5.19% (active).
Then `Cc1cc(=O)oc2cc(Oc3nc(Br)cn4c(Br)cnc34)ccc12`, with 30.8%.
Then `CC(C)C1(C(C)C)NC(=O)NC1=O`, with 95.1%.
For `CC(=O)C1CC(C)CCC1C(C)C` (stereo not given), the growth is 58.7%.
For `COc1ccc(/C=C(\C(=O)NCc2cccnc2)S(=O)(=O)c2ccccc2)cc1OC`, the growth is 33%.
Then `COc1ccc(/C=N/NC(=O)Cn2c(-c3ccc(S(C)(=O)=O)cc3)nc3cc(Cl)ccc32)cc1`, with -51.6% (active); and `CC(=O)Nc1ccc(-c2cc3c(NCc4ccc(F)cc4)ncnc3s2)cc1`, with 89.1%.

(Values after PubChem BioAssay (NCI).)
